Assay outcomes (PubChem)
Most compounds without a hit are left out; they make up all but 1.2% or so of the library.
hERG WT inh: inhibitors of human wildtype KCNH2 potassium channel. U2OS, BacMam KCNH2, thallium flux FluxOr; hits give low values. Q12809. activity change, % at 1.84 µM. 340,000 compounds, 0.37% hits;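 active = maximum activity change below -70%; inconclusive = maximum activity change between -70% and -50%; inactive = maximum activity change above -50%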
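U2OS cells transduced with wild-type KCNH2 virus are loaded with FluxOr dye for 45 min, and thallium flux is measured in kinetic reads before and after stimulation buffer. Rate constants are normalized to DMSO controls.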
KCNH2 3.1 block: blocks the human KCNH2 3.1 channel isoform; 340,000 compounds, 0.95% hits; activity change, % (tested at about 1.8 µM); U2OS KCNH2 3.1, thallium flux FluxOr; hits give low values;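 active = maximum activity change below -70%; inconclusive = maximum activity change from -70% to -50%; inactive = maximum activity change above -50%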;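 also: thallium influx rate constant from kinetic fluorescence after stimulation buffer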
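We transduce U2OS cells with the mutant 3.1 virus, culture them overnight, load FluxOr with Red40 quencher for 45 min, then add stimulation buffer and read kinetically for 2 min to derive a normalized rate constant.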
KinaseGlo FLuc: Kinase-Glo luciferase inhibition (counter-screen); Kinase-Glo luciferase, ATP luminescence, 8 min; Potency, µM (doses to about 38.3 µM), without a hit: at the top dose activity change, negative = inhibition, hits mostly inhibitors; 200,000 compounds, 0.28% hits; AID 1379; active = well fitted inhibition curve with a large enough effect; inconclusive = small, poorly fitted or top-dose-only effect; also: potency is read from the fitted curve at half-maximal effect; nearly all actives have a fitted effect of over 60% in size
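Kinase-Glo luciferase light output from ATP and luciferin was measured with 10 uM ATP, within the enzyme's linear range. Buffer: 50 mM imidazole pH 7.2, 50 mM KCl, 7 mM MgCl2, 0.01% Tween 20, 0.05% BSA; luminescence read after 8 min at ambient temperature.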
* = called active by the depositor; i = inactive; ? = inconclusive; . = not tested or not shown; [ ] = another dose, or the depositor's remark. % is scaled to controls: 0 for no effect and ±100 for the full control effect.

SMILES | hERG WT inh | KCNH2 3.1 block | KinaseGlo FLuc
CC(C)NC(=O)c1cc(-c2ccc3c(c2)OCO3)on1 | -13 | 4 | .
C[C@H]1CN([C@@H](C)CO)S(=O)(=O)c2ccc(Br)cc2O[C@H]1CN(C)C(=O)c1cccc(F)c1 | -10 | 23 | .
COc1cccc2cc(C(=O)OCC(=O)N3CC(C)OC(C)C3)c(=O)oc12 (configuration not stated) | -1 | 19 | .
O=C(CCl)N1c2ccccc2Sc2c1ccc1ccccc21 | 19 | 5 | .
CCOC(=O)C(C)(C)n1nnc(-c2ccc([N+](=O)[O-])cc2)n1 | -4 | -83* | -2%
CN(C)CCCNC(=O)/C=C/c1ccc2c(c1)OCO2 | -74* | 14 | -1%
Nc1cccc(-c2nnc3n2CCCCC3)c1 | -4 | 2 | 2%
COc1ccc(OC)c(N(CC(=O)NC2CCCCCC2)S(=O)(=O)c2ccc(C)cc2)c1 | -9 | 5 | .
O=C(NCc1ccccc1)c1ccc(NC(=O)C2CCCCC2)cc1 | 3 | -1 | .
Cc1nc(N2CCN(c3ccccn3)CC2)c2c(C)c(C(=O)N3CCN(c4ccccc4F)CC3)sc2n1 | 2 | -36 | .
CC(CCc1ccccc1)NC(=O)C(=O)NCCO (configuration not stated) | 8 | -78* | 2%
COc1cccc(C(=O)Nc2ccc3[nH]c(=O)[nH]c3c2)c1OC | 2 | 4 | .
COc1ccc([C@@H]2[C@@H]3C(=O)N(C(C)(C)C)C(=O)[C@@H]3[C@]3(Cc4ccccc4)C(=O)N(c4cccc(F)c4)C(=O)N23)cc1 | 5 | -74* | .
Cc1ccc(S(=O)(=O)Nc2ccc(NC(=O)c3cccs3)cc2)cc1 | 3 | 8 | -2%
COc1cccc(OCC(O)CN2CCN(c3ccc(Cl)cc3)CC2)c1 (configuration not stated) | 35 | -34 | .
CCOC(=O)C1(CCOc2ccccc2)CCN(Cc2ccc3c(c2)OCCO3)CC1 | 60 | -39 | .
COc1ccc(NC(=O)NCCCN2CCC(Cc3ccccc3)CC2)cc1 | -44 | -104* | .
CCC(=O)NNC(=O)CSc1nnc(-c2ccccc2)c(-c2ccccc2)n1 | 17 | 5 | .
O=C(CCc1nnc(CCCCc2ccccc2)o1)N1CCCC(O)C1 (configuration not stated) | -6 | 16 | .
O=C1/C(=C\c2ccncc2)CCc2ccccc21 | -6 | -6 | .
COC(=O)c1ccc(N/C=C/C(=O)c2ccccc2)cc1 | 0 | 34 | .
COc1ccccc1OCC(=O)N1CCCC(Nc2cccc(F)c2)C1 (configuration not stated) | 4 | . | .
COc1ccc(CCNS(=O)(=O)c2ccc([N+](=O)[O-])cc2)cc1OC | -1 | 18 | .
CC(C(=O)Nc1ccc(S(=O)(=O)N2CCCC2)cc1)N1CCc2ccccc2C1 (configuration not stated) | -7 | -187* | .
c1ccc(-c2cn3c(n2)-c2ccccc2C3)cc1 | 19 | -3 | 7.1µM*
SMILES | hERG WT inh | KCNH2 3.1 block | KinaseGlo FLuc
COc1ccc(COc2ccc3ccc(=O)oc3c2)cc1 | 10 | -27 | .
CCC(C)C1NC(=O)C(CCNCS(=O)(=O)O)NC(=O)C(NC(=O)C(CCNCS(=O)(=O)O)NC(=O)C(NC(=O)C(CCNCS(=O)(=O)O)NC(=O)CCCCC(C)C)C(C)O)CCNC(=O)C(C(C)O)NC(=O)C(CCNCS(=O)(=O)O)NC(=O)C(CCNCS(=O)(=O)O)NC(=O)C(C(C)CC)NC1=O (configuration not stated) | . | . | -3%
COCn1c(-c2ccc(OC)cc2)nc2ccccc21 | 5 | 3 | ?
CCOc1cc(N2CCOCC2)c(OCC)cc1NC(=O)c1ccc(F)c(S(=O)(=O)N2CCOCC2)c1 | -3 | -1 | .
CC(NC(=O)c1ccco1)C(=O)O (configuration not stated) | -5 | -116* | .
COc1ccc2oc(=O)c(C(=O)NCCc3ccc(OC)c(OC)c3)cc2c1 | 1 | -10 | .
c1ccc(Cn2c(CNc3nc4ccccc4n3CCN3CCOCC3)nc3ccccc32)cc1 | 10 | -85* | 2%
CC(Nc1cccc(C(=O)NC2CC2)c1)c1nnc(-c2ccccc2)o1 (configuration not stated) | 1 | 7 | .
COc1ccc(C(=O)Nc2nc3ccccc3[nH]2)cc1 | 9 | 11 | .
COc1cc(CN2CCN(C(O)(c3ccccc3)c3ccccc3)CC2)cc(OC)c1OC | 32 | -75* | .
COc1ccc(NC(=O)c2cc(-c3ccc(C)o3)nc3ccccc23)cc1OC | -4 | -20 | 6.3µM*
Cc1ccc(S(=O)(=O)N2CCc3nc(COc4ccccc4)c4c(c3C2)CO[C@@H](C)C4)cc1 | . | . | -3%[7.66 µM]
COc1ccc(/C=C/C(=O)Nc2ccc(OC)nc2)cc1 | i | 3 | 3%
C[C@H](CO)N1C[C@H](C)[C@H](CN(C)C(=O)CCC(F)(F)F)OCc2cnnn2CCCC1=O | 3 | 24 | .
CC(C)[C@H](NC(=O)c1ccc(Cl)cc1Cl)C(=O)NNc1cccc(C(=O)O)c1 | -9 | . | .
Cc1ccc(C(C)(c2ccc(N)cc2)c2ccc(N)cc2)cc1 | 5 | -10 | .
CCCS(=O)(=O)Nc1ccc(N2CCCCC2)c(S(=O)(=O)Nc2ccccc2OC)c1 | -3 | -10 | .
c1ccc(-c2nnc(NC3=NCCC3)o2)cc1 | 1 | -8 | ?
Cc1ccc(NC(=O)NCC2CCN(Cc3cc(C)ccc3Cl)CC2)c(C)c1 | -151* | -23 | -1%
CC(=O)Nc1ccc(C(=O)OCC(=O)Nc2ccccc2Sc2ccccc2)cc1 | -21 | -79* | 2%
CC1CCCCN1CC(=O)Nc1ccc(N2CCCCCC2)cc1 (configuration not stated) | 0 | ? | -7%
COc1ccc(CN2CCN(Cc3ccc4ccccc4c3)CC2)cc1OC | -12 | -88* | .
CCn1c2ccccc2c2cc(NC(=O)C(C)OC(=O)c3ccc(NC(=O)CC#N)cc3)ccc21 (configuration not stated) | -5 | -5 | .
COc1cc2c3cc1Oc1cc(ccc1O)C[C@@H]1c4c(cc(OC)c(O)c4Oc4ccc(cc4)C[C@H]3[N+](C)(C)CC2)CC[N+]1(C)C | . | . | 0%[7.66 µM]
COCCCN1C(=O)C(=O)/C(=C(/O)c2ccc(S(=O)(=O)N3CCCCC3)cc2)C1c1cccc(OC)c1 (configuration not stated) | 5 | 9 | .
SMILES | hERG WT inh | KCNH2 3.1 block | KinaseGlo FLuc
CCc1ccc(CN2CCC(n3nccc3NC(=O)c3cccc(F)c3)CC2)cc1 | -110* | -101* | .
O=C(NC1CC2CCCC(C1)N2Cc1ccccc1)c1ccc([N+](=O)[O-])cc1 (configuration not stated) | -15 | -80* | .
COC(=O)c1cccc2c1-c1ccccc1/C2=N\NC(N)=O | -147* | -190* | .
Nc1nc(CN2CCc3ccccc3C2)nc(Nc2ccccc2)n1 | 8 | -42 | 0%
O=S(=O)(Nc1cccc(-c2cn3c(n2)SCC3)c1)c1ccccc1 | 10 | 17 | .
O=C(Nc1cccc(F)c1)N1CCC(n2c(=O)[nH]c3ccccc32)CC1 | -228* | -193* | .
COC(=O)c1ccc(C2c3[nH]c4ccccc4c3C[C@H]3C(=O)N(C4CCN(Cc5ccccc5)CC4)CC(=O)N23)cc1 (some centres not stated) | -42 | -80* | .
O=[N+]([O-])c1ccc(CN2CCC(Cc3ccccc3)CC2)cc1 | 3 | ? | .
Cc1nc(SCC(=O)N2CCOCC2)c2c(C)c(C)sc2n1 | -16 | 4 | .
O=[N+]([O-])c1ccc(NN=Cc2cccc(O)c2)nc1 | -3 | 2 | .
COC(=O)C1=C(C(=O)OC)[C@@H]2N(C)c3ccc(OC)cc3[C@@]23C[C@@H](C(=O)OC)N(S(=O)(=O)c2cccs2)C3=N1 | . | . | -2%[7.66 µM]
Cc1ccc(C(=O)NC2CC3CCCC(C2)N3Cc2ccccc2)cc1 (configuration not stated) | 18 | -4 | .
